Assay outcomes: PubChem, several laboratories
Most compounds without a hit are left out; they make up all but 1.4% or so of the library.
Phagocyt inh: inhibitors of macrophage phagocytosis; AID 1029; J774A.1 macrophage IgG-bead phagocytosis, imaging; hit rate 0.07% among 110,000; inhibition, % at 5 µM;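 active = inhibition above the mean of the plate negative controls plus 5 SD, cut at about 13% in these data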;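 also: phagocytic index as fraction of beads internalized from green versus red external bead signal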
IL1B cytotox: HUVEC cytotoxicity counter-screen, IL-1B stimulated. HUVEC cell count loss, Hoechst imaging. hit rate 0.41% among 94,000. cell count reduction, % at 2 µM. AID 845;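 active = cell count reduction more than 3 SD above the screen-wide mean, cut at about 70% in these data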
NFkB transloc pot: enhances IL-1B driven NFkB nuclear translocation | HUVEC IL-1B NFkB p65 nuclear translocation imaging | activation, % at 2 µM | hit rate 0.3% among 94,000;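 active = activation above 40%, about the mean plus 3 SD, also judged a hit on visual image review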;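 also: percent activation is computed from the nuclear over cytoplasmic p65 intensity ratio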
Pyk2 oligo antag: blocks oligomerization of human Pyk2 in cells. AID 1347419. z-score (the deposit names both 25 µM and 10 µM). Q14289. Q293 cells, Pyk2 FERM NanoBiT luminescence; hits give low values. hit rate 0.83% among 99,000;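 active = Z-score of -3 or lower, scaled per plate to the spread of control and sample wells; inactive = z-score above -3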;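 also: negative z-score means lost luminescence so less FERM oligomerization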
NFkB transloc inh: blocks IL-1B driven NFkB nuclear translocation in HUVEC cells. HUVEC IL-1B NFkB p65 nuclear translocation imaging. inhibition, % at 2 µM. hit rate 0.43% among 94,000;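 active = inhibition above about 30% together with a positive call from visual inspection of the well image, limit read from the data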;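 also: nuclear over cytoplasmic p65 intensity ratio measured by imaging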
Hits are given with their value; i = inactive; nt = no result shown; [ ] = remark or other dose.

SMILES	Phagocyt inh	IL1B cytotox	NFkB transloc pot	Pyk2 oligo antag	NFkB transloc inh
CC1CC(C)CN(C(=O)CCNS(=O)(=O)c2cccs2)C1 (stereo not drawn)	i	nt	nt	i	nt
CCOC(=O)C1=C(CC)Nc2ccccc2N=C1NC(=O)Nc1ccccc1OC	i	i	i	i	i
CCCCn1c(SCC(=O)NCc2ccco2)nc2ccc(N3CCOCC3)cc2c1=O	i	nt	nt	i	nt
Cc1ccc(-c2cc(C(=O)N/N=C/c3c(C)nn(-c4ccccc4)c3C)[nH]n2)cc1	i	i	i	-3	i
CCCc1c(O)nc(SCCN(CC)CC)[nH]c1=O	i	89	i	i	32
O=C(COc1ccc(CO)cc1Cl)Nc1ccc(F)cc1	i	i	i	i	i
CCOC(=O)C1=C(c2ccccc2)NC(SCC(=O)Nc2ccccc2C)=C(C#N)C1c1ccco1 (stereo not drawn)	i	i	i	-3.7	i
C=CCNC(=O)c1sc(=S)n(-c2ccc(C(=O)OCC)cc2)c1N	i	nt	nt	i	nt
Clc1ccc(Sc2cc(Cl)c(-c3ccccc3)nn2)cc1	nt	i	i	-3.43	i
CCOc1cc(S(=O)(=O)N2CCCCCC2)ccc1F	i	i	i	i	i
Cc1cc(C)c(S(=O)(=O)Nc2ccc3c4c(cccc24)CC3)c(C)c1	nt	i	i	i	41.9
CCC(c1nnnn1C1CCCC1)N1CCN(Cc2ccccc2)CC1 (stereo not drawn)	nt	i	i	i	i
Fc1ccc(-n2nnnc2-c2cnc(-c3cccs3)nc2C(F)(F)F)cc1	i	nt	nt	-3.7	nt
Clc1cccc(OCCn2cncn2)c1Cl	nt	i	45	i	i
CCCCn1c(=O)nc2n(-c3ccccc3)c3ccccc3cc-2c1=O	i	i	92	i	i
CN(C)S(=O)(=O)N(CC(=O)Nc1ccccc1F)c1ccccc1	nt	79	i	i	i
COc1ccc(C2CC(=O)C3=C(C2)Nc2ncnn2C3c2ccccc2C)c(OC)c1 (stereo not drawn)	i	nt	nt	-3.6	nt
Cc1ccc(NC2=NC3(CCCCC3)N=C(N)N2)c(C)c1	i	i	i	i	96.9
Clc1cccc(Cl)c1CSc1nnc2ccccn12	i	nt	nt	nt	nt
COc1ccc(-c2nn(C)c3sc(C(=O)NCc4ccco4)cc23)cc1OC	i	nt	nt	i	nt
Cc1cc2ccccc2n1CCNC(=O)c1cccs1	i	i	i	nt	59.1
O=C(CN1CCCCCC1)N1c2ccccc2C=Cc2ccccc21	i	i	i	i	31
COc1ccc(N2C(=O)c3ccccc3NC2c2ccc(OC)c(CSc3ccccn3)c2)cc1 (stereo not drawn)	nt	i	i	-3.2	i
O=C(NCc1ccccc1)c1cnsn1	i	89	i	i	i
COC(=O)C1=C(C)N(C)C(=O)NC1c1ccc(C)cc1 (stereo not drawn)	nt	i	i	i	i
SMILES	Phagocyt inh	IL1B cytotox	NFkB transloc pot	Pyk2 oligo antag	NFkB transloc inh
O=C(Nc1cccc([N+](=O)[O-])c1)c1cnccn1	i	nt	nt	nt	nt
O=[N+]([O-])c1ccc(C(=Nc2cccc3ccccc23)N2CCOCC2)cc1	nt	i	i	-3.53	i
Cc1nc(S(=O)(=O)NC2CCCCC2)c(C#N)c(C)c1Cl	nt	i	i	i	i
O=C(O)C(Cc1ccccc1)N1Cc2ccccc2C1=O (stereo not drawn)	i	i	40	i	i
CCC(Sc1nnc(-c2ccc(C)c(Cl)c2)n1CC)C(=O)Nc1nccs1 (stereo not drawn)	i	nt	nt	i	nt
CCOC(=O)C1=C(C)NC2=C(C(=O)CC(c3cccs3)C2)C1c1cccs1 (stereo not drawn)	nt	i	i	-3.33	i
Cc1cc(C)n(C(=O)c2cc3sccc3[nH]2)n1	i	nt	nt	i	nt
O=C(NCc1ccccc1)C(c1ccccc1)N(Cc1ccc2c(c1)OCO2)C(=O)Cc1cccs1 (stereo not drawn)	nt	i	i	i	i
O=C(Nc1cccc(C(=O)N2CCCCCC2)c1)c1ccco1	i	72	i	i	i
Cn1c(=NC(=O)CCl)sc2ccccc21	nt	i	i	i	i
CCC(=O)N1CCN(c2nc3ccccc3s2)CC1	i	i	i	i	37
COc1ccc2c(c1)c1ncn(CCN3CCNCC3)c(=O)c1n2C	nt	92	i	i	i
COc1ccc(OC)c(C(c2nnnn2C2CCCC2)N2CCN(c3ccccc3)CC2)c1 (stereo not drawn)	i	nt	nt	-3.5	nt
CC1(C)CC(=O)C=C(Nc2ccc(S(N)(=O)=O)cc2)C1	i	i	i	i	34.0
COc1ccc([N+](=O)[O-])cc1COc1ccc2c(-c3ccccc3)cc(=O)oc2c1	i	70	i	i	i
S=C(c1ccccc1)N(c1ccccc1)c1ccccc1	nt	i	i	i	i
Cc1ccc(NC(=O)Cn2c(=O)n(CCCC(=O)NCc3ccco3)c(=O)c3ccccc32)cc1	i	i	i	-3.1	i
O=S(=O)(c1ccc(Oc2ccc(Br)cc2F)nc1)N1CCCCC1	nt	i	i	i	40
O=C1NC2=C(CCc3ccccc32)C(c2ccc(Br)cc2)N1 (stereo not drawn)	i	i	i	i	i
Cc1ccc(C(C)C)c(OCCNS(C)(=O)=O)c1	i	84	i	i	i
O=C(c1cnc(N2CCN(c3ncccn3)CC2)c2ccccc12)N1CCN(c2ccccn2)CC1	nt	i	i	i	i
Cc1nc(S(=O)(=O)N(C)Cc2ccccc2)c(C#N)c(C)c1Cl	nt	i	i	i	31
O=C(NC1CCCCC1)C(c1ccc2ncccc2c1)N(Cc1ccc2c(c1)OCO2)C(=O)c1cccs1 (stereo not drawn)	nt	i	i	-3.6	i
O=C(C1CC1)N1CCN(c2nc3ccccc3s2)CC1	i	i	i	i	i
COC(=O)Nc1ccc(S(=O)(=O)N2c3ccccc3CCC2C)cc1 (stereo not drawn)	i	nt	nt	-3.2	nt
SMILES	Phagocyt inh	IL1B cytotox	NFkB transloc pot	Pyk2 oligo antag	NFkB transloc inh
COc1ccccc1-n1c(C)nnc1SCC(=O)NCc1ccccc1	nt	i	i	i	i
Cc1cc(C)c2nc(C(F)(F)F)nc(NCCCN3CCCC3=O)c2c1	i	i	i	i	31
CCCNC(=O)N[C@@H](Cc1ccccc1)C(=O)OC	i	i	i	i	i
COCCn1c(SCc2cc(C(C)=O)ccc2OC)nc2cc(Cl)ccc2c1=O	i	nt	nt	nt	nt
CC(NC(=O)Nc1ccc(O)cc1)(C(F)(F)F)C(F)(F)F	nt	i	i	i	i
O=C(Nc1ccc(N2C(=O)C3C4C=CC(C4)C3C2=O)cc1)Nc1cccnc1 (stereo not drawn)	i	i	i	i	i
C=CCSc1nnc2c(n1)OC(c1ccco1)Nc1ccccc1-2 (stereo not drawn)	i	nt	nt	nt	nt
COc1cccc(N(C(=O)Cn2nnc(-c3ccc(C)cc3)n2)C(C(=O)NC(C)(C)C)c2c[nH]c3ccccc23)c1 (stereo not drawn)	nt	i	i	i	i
COc1ccc(-c2cc(Nc3ccccc3NC(=O)C(F)(F)F)n(CCC#N)n2)cc1	i	nt	nt	nt	nt
Cc1cc(NC(=O)CSc2nnc3c(C)cc4ccccc4n23)no1	i	i	i	i	i
COc1ccc(OC)c(N(CC(=O)Nc2cccnc2)S(C)(=O)=O)c1	i	i	i	i	i
